Measured values as given in a collection of fitness landscapes (doi:10.1016/j.celrep.2020.107928).
Over roughly 81,000 sequences, “one-hybrid fitness for binding NBS DNA” has its median near -0.1; the highest 2% begin near 0.36. The sample holds the highest values, similar sequences and a random draw of the others, so the mix is not that of the screen.

B1: Caulobacter ParB omega fusion; a variant is named by its letters at X, in order, B8GW30 (parent)
chain: MESVVVGEPGMSEGRRGLGRGLSALLGEVDAAPAQAPGEQLGGSREAPIEILQRNPDQPRRTFREEDLEDLSNSIREKGVLQPILVRPSPDTAGEYQIVAGERAWRAAQRAGLKTVPIMVRELDDLAVLEIGIIENVQRADLNVLEEALSYKVLMEKFERTQENIAQTIGKSXSHVANXMRLLXLPDEVQSYLVSGELTAXHARAIAAAADPVALAKQIIEGGLSVRETEALARKAPNLSAGKSKGGRPPRVKDTDTQALESDLSSVLGLDVSIDHRGSTGTLTITYATLEQLDDLCNRLTRGI

Variants of: B1
Assay: one-hybrid fitness for binding NBS DNA (the Noc-binding site; scaled: cognate 1, non-cognate 0); higher = stronger binding
Settings: with NBS DNA site
In short: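 Bacterial one-hybrid selection in E. coli USO rpoZ- hisB- pyrF- with a HIS3 reporter carrying the site 19 bp from the promoter, screening Caulobacter ParB libraries with four specificity codons randomised (NNS). Cells grew 48 hours at 37°C on M9-minus-histidine plus 0.1 mM IPTG and 5 mM 3-AT. Plasmids before and after selection were Illumina-sequenced, three replicate libraries pooled, and variants under 10 reads dropped. Fitness is the log change in variant-to-wild-type read ratio, rescaled to cognate 1, non-cognate 0.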

Variant | one-hybrid fitness for binding NBS DNA
YQVF | ≤ 0.2
LPAV | ≤ 0.2
QGMS | ≤ 0.2
PQVE | ≤ 0.2
PMPS | ≤ 0.2
FPGC | ≤ 0.2
QPNT | ≤ 0.2
QLNN | ≤ 0.2
QFNT | ≤ 0.2
QSND | ≤ 0.2
QCNT | 0.569
QIDT | ≤ 0.2
QINT | 0.462
QLDT | 0.249
QLNT | 0.45
QSNT | 0.476
QSDT | 0.32
QINH | ≤ 0.2
MQSN | ≤ 0.2
EVQG | ≤ 0.2
AVQR | ≤ 0.2
DELG | ≤ 0.2
YHGF | ≤ 0.2
ENKN | ≤ 0.2
PKSC | ≤ 0.2

Variant | one-hybrid fitness for binding NBS DNA
EETG | ≤ 0.2
PKIC | ≤ 0.2
QANT | 0.462
QADT | 0.287
QHDT | 0.344
QAND | ≤ 0.2
QCDT | 0.369
QHNT | 0.49
QPDT | ≤ 0.2
QFDT | ≤ 0.2
QHNH | 0.297
SMIR | ≤ 0.2
HYMR | ≤ 0.2
SMAM | ≤ 0.2
VWNK | ≤ 0.2
TTMW | ≤ 0.2
QPRD | ≤ 0.2
QTRN | 0.543
QTDD | ≤ 0.2
QTYD | ≤ 0.2
QSRD | 0.219
QTYP | ≤ 0.2
QTYN | ≤ 0.2
QTDN | ≤ 0.2
QTRD | 0.379

Variant | one-hybrid fitness for binding NBS DNA
QCRD | 0.384
QTRP | 0.401
AYPY | ≤ 0.2
GIDC | ≤ 0.2
TRKM | 0.216
LSKY | ≤ 0.2
CYIS | ≤ 0.2
NMYI | ≤ 0.2
PGKG | ≤ 0.2
REGE | ≤ 0.2
SGQC | ≤ 0.2
TFKE | ≤ 0.2
GTES | ≤ 0.2
WLDV | ≤ 0.2
QYEV | ≤ 0.2
CNVT | ≤ 0.2
ADWS | ≤ 0.2
MSTF | ≤ 0.2
QTRH | 0.695
QTYH | 0.271
VRKE | ≤ 0.2
VRNT | 0.374
VRDT | ≤ 0.2
VRYT | 0.225
VRVT | ≤ 0.2

Variant | one-hybrid fitness for binding NBS DNA
VCNT | ≤ 0.2
VRKT | 0.393
VCKT | ≤ 0.2
VRRT | 0.432
VCRT | ≤ 0.2
FQNR | ≤ 0.2
ARIY | ≤ 0.2
LLCL | ≤ 0.2
RIHF | ≤ 0.2
RHHT | 0.419
RHHK | ≤ 0.2
RTHT | 0.57
RIHY | ≤ 0.2
RSHT | 0.402
RIHT | 0.532
RNHT | ≤ 0.2
RGHT | ≤ 0.2
RTHP | ≤ 0.2
RTHN | ≤ 0.2
TCRD | ≤ 0.2
THRD | ≤ 0.2
YERR | ≤ 0.2
FARS | ≤ 0.2
YKWR | ≤ 0.2
GHSC | ≤ 0.2

Variant | one-hybrid fitness for binding NBS DNA
LSHC | ≤ 0.2
RAHT | 0.427
RMHP | ≤ 0.2
RCHT | 0.538
RMHH | ≤ 0.2
RMHT | 0.448
RPHT | ≤ 0.2
RAHQ | ≤ 0.2
RAHK | ≤ 0.2
RFHT | 0.263
AGWC | ≤ 0.2
CVAV | ≤ 0.2
ANSI | ≤ 0.2
SVIN | ≤ 0.2
CNSM | ≤ 0.2
QFDR | ≤ 0.2
QFAG | ≤ 0.2
QFFG | 0.554
QFKH | ≤ 0.2
QFVR | ≤ 0.2
QFKR | 0.595
QFFS | ≤ 0.2
QFYG | ≤ 0.2
QFAR | ≤ 0.2
QFRR | 0.441

Variant | one-hybrid fitness for binding NBS DNA
QFYR | ≤ 0.2
QFFR | 0.439
KDMM | ≤ 0.2
CVAL | ≤ 0.2
PSKH | ≤ 0.2
NIHC | ≤ 0.2
ILDT | ≤ 0.2
GHDG | ≤ 0.2
NTKS | ≤ 0.2
DTKS | ≤ 0.2
QTKH | 0.744
NTKH | ≤ 0.2
QTVS | 0.406
QPKD | ≤ 0.2
QTKS | 0.783
QTKD | 0.398
QTVH | 0.247
QTVD | ≤ 0.2
LKPK | ≤ 0.2
HFKG | ≤ 0.2
MFQS | ≤ 0.2
CVRD | ≤ 0.2
CFTS | ≤ 0.2
THAL | ≤ 0.2
VGWS | ≤ 0.2

Variant | one-hybrid fitness for binding NBS DNA
YYSE | ≤ 0.2
CALW | ≤ 0.2
QTVP | ≤ 0.2
QTKN | 0.56
QTVN | ≤ 0.2
QCKP | 0.332
QTKP | 0.41
MGCR | ≤ 0.2
YYNE | ≤ 0.2
KRKG | 0.234
SVHI | ≤ 0.2
PNPM | ≤ 0.2
QAHS | 0.398
QMHD | ≤ 0.2
QAHH | ≤ 0.2
QHHS | 0.386
QHHH | 0.214
QMHS | 0.451
QMHH | 0.221
QLHN | ≤ 0.2
QLHD | ≤ 0.2
QAHN | ≤ 0.2
QHHD | ≤ 0.2
QLHS | 0.373
HRHV | ≤ 0.2

Variant | one-hybrid fitness for binding NBS DNA
IEST | ≤ 0.2
VWYL | ≤ 0.2
EEFL | ≤ 0.2
ILLI | ≤ 0.2
QSHN | ≤ 0.2
QIHS | 0.281
QSHH | ≤ 0.2
QPHS | ≤ 0.2
QCHS | 0.502
QSHS | 0.381
CANC | ≤ 0.2
RDTV | ≤ 0.2
RCTH | 0.237
RSTY | ≤ 0.2
RRTH | 0.509
RRTP | ≤ 0.2
RRTS | 0.661
RRTN | 0.339
RCTY | ≤ 0.2
RRTD | ≤ 0.2
RRTY | 0.378
